Source: PubChem BioAssay (Buhrlage Lab, Dana-Farber Cancer Institute and Novartis Institutes for BioMedical Research (Cambridge, Mass))
Rows were chosen to be rich in hits. Some 5% of all compounds tested hit in one or more screens of this group.
USP10 block: human USP10 deubiquitinase inhibition; Q14694; purified USP10, Ub-rhodamine fluorescence, 60 min; inhibition, % at 20 µM; hit rate 1.1% among 47,000; AID 1645856
Target sequence (Q14694 whole entry, looked up): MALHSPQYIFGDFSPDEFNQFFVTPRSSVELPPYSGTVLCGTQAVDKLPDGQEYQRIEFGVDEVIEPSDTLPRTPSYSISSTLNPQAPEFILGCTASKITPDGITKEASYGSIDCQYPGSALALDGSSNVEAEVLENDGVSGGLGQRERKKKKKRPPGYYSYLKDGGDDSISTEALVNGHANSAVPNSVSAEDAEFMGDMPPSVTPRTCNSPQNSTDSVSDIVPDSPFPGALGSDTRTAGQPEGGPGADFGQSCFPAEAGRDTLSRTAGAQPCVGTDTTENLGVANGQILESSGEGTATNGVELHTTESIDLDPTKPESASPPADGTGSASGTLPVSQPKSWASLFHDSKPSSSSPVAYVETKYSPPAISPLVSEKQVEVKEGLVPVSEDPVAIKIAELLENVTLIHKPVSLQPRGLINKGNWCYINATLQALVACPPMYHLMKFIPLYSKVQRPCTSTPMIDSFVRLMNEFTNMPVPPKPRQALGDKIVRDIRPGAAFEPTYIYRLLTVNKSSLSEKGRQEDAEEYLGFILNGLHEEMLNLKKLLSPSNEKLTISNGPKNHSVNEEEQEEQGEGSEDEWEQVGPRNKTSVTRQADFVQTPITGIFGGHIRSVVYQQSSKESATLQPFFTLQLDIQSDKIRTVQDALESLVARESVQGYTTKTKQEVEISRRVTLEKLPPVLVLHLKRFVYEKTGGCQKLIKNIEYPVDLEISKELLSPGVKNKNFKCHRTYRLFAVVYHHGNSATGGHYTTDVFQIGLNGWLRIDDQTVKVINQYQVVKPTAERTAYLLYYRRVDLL
USP7 block: inhibitors of human USP7 deubiquitinase; Q93009; purified USP7, Ub-rhodamine cleavage fluorescence; inhibition, % at 20 µM; hit rate 0.3% among 47,000; AID 1645854
USP8 inh: blocks human USP8 ubiquitin-rhodamine cleavage | inhibition, % at 20 µM | P40818 | purified USP8, Ub-rhodamine cleavage fluorescence, 30 min | AID 1645853 | hit rate 4.2% among 47,000
UCHL1 inh: inhibitors of human UCHL1 deubiquitinase. inhibition, % at 20 µM. purified UCHL1, Ub-rhodamine cleavage fluorescence. hit rate 0.2% among 47,000
Starred values were filed as active, the others as inactive. Cut-off read from the data, not from the text of the source: active = inhibition above about 30%; inactive = the rest.

SMILES | USP10 block | USP7 block | USP8 inh | UCHL1 inh
Cc1nc(-c2cccnc2)nc2c1CC(=O)N2C1CCCC1 | -1 | -4 | 37* | 3
COc1ccc(C2(C(=O)Nc3nc(-c4ccc5c(c4)CCN5C(=O)CC(C)(C)C)c(C)s3)CCCCC2)cc1 | 19 | 1 | -18 | -2
CCC(=O)NNC(=O)c1c(O)c2ccccc2n(CC)c1=O | 2 | -3 | 51* | -2
COCCNC(=O)N1CCCC(c2cc(-c3ccc(F)cc3)n[nH]2)C1 (centres undefined) | 1 | -7 | -19 | 1
O=C(c1cc(Cl)ccc1Cl)N1CCN(c2ccc3nnc(-c4ccco4)n3n2)CC1 | -2 | 4 | 49* | 4
Cc1nn(-c2ccccc2)c2[nH]c(=O)c(CNCc3ccco3)cc12 | -2 | 4 | -5 | 0
Cc1ccc2oc(C(=O)Nc3ccnn3Cc3ccccc3)cc(=O)c2c1 | 0 | 6 | -29 | 6
COc1cccc(CC(=O)Nc2ccc3nc(C)sc3c2)c1 | -2 | 0 | -16 | -3
COc1cccc(S(=O)(=O)N2CC[C@@H]3[C@H]2C(=O)N(C)[C@@H](C)C(=O)N3C)c1 | 0 | 6 | 32* | 2
COc1ccccc1/C=C/C(=O)NC(Cc1ccccc1)c1nc2ccccc2[nH]1 (centres undefined) | -6 | -4 | 92* | 6
FC(F)(F)c1cccc(Oc2nc(SCc3ccc(Cl)cc3)nc3c2CCCC3)c1 | 2 | 7 | 11 | 3
Cn1c(C2CCN(C(=O)Cc3ccc(Cl)cc3)C2)nc2ccncc21 (centres undefined) | -3 | 2 | 3 | 0
Cc1ccc(N2CC(c3nnc(NC(=O)CCc4ccccc4)s3)CC2=O)cc1C (centres undefined) | 17 | 0 | -1 | -2
COC(=O)c1ccc(NC(=O)CCC(=O)OCC(=O)c2cccc([N+](=O)[O-])c2)cc1 | 1 | -3 | -119 | 0
Cc1ccccc1CNC(=O)N1CCC2(CC1)NC(=O)[C@H]1CN(C(=O)N(C)C)C[C@H]12 | 1 | 3 | -13 | 1
Cc1ccc(NC(=O)Cn2nc3ccc(C(=O)NCc4ccccc4)cn3c2=O)cc1F | 10 | 15 | 41* | 0
COc1ncccc1C(=O)N1CCC(c2ccnc3cc(C)nn23)CC1 | 0 | 3 | 17 | 0
Cc1cccc(Cl)c1NC(=O)Nc1ccc(NC(=O)c2ccccc2O)cc1 | 39* | 10 | 42* | 0
Cc1ccc(-n2c(N)c(C(=O)NCCc3ccccc3F)c3nc4ccccc4nc32)cc1 | -3 | -5 | 34* | 1
Cc1cc(C)nc(-n2nc(C)cc2NC(=O)c2cccc(Cl)c2)n1 | 0 | 1 | -14 | -1
Cc1ccc2[nH]c3c(=O)n(CCC4=CCCCC4)cnc3c2c1 | 1 | 10 | 31* | 3
CCCCC(=O)Nc1cc(=O)[nH]c2nc(Cc3ccccc3)nn12 | 4 | 2 | 1 | -1
CC1CSc2ccc(S(=O)(=O)Nc3ccc(CN4CCCCC4)cc3)cc2NC1=O (centres undefined) | 0 | 1 | -11 | -1
Cc1cnc(NC(=O)c2cc3c(C)nn(Cc4ccccc4Cl)c3s2)s1 | 13 | -26 | 56* | 4
CCCCNc1ccccc1C(=O)OCc1nnc(-c2cc(-c3ccc(OC)c(OC)c3)nc3ccccc23)o1 | -4 | 2 | 72* | 0
SMILES | USP10 block | USP7 block | USP8 inh | UCHL1 inh
c1ccc2c(c1)CCN(c1nc3cc4c(cc3s1)OCO4)C2 | 5 | 3 | 33* | 1
CCC1OC(O)(C(C)C(O)C(C)C2OC(=O)/C(C)=C/C(C)=CC(C)C(O)C(C)C/C(C)=C/C=C/C2OC)CC(OC(=O)/C=C/C(=O)NC2=C(O)CCC2=O)C1C (centres undefined) | 39* | 26 | 17 | 5
Cc1occ2c1C(=O)c1c(O)ccc(O)c1C2 | 89* | 99* | 84* | 97*
Cc1nn(C)cc1S(=O)(=O)Nc1cnn(Cc2cccc3ccccc23)c1 | 2 | 0 | 86* | 4
O=C1CCCN1CC(=O)N1CCCC(c2ncc(Cc3ccc(F)cc3)o2)C1 (centres undefined) | 0 | -2 | -5 | 0
Cc1cn2nnc(C(=O)NC3CCc4ccccc43)c2c(=O)[nH]1 (centres undefined) | -7 | -1 | 64* | 1
COc1ccc(Cc2nnc(Nc3ccc(F)cc3)[nH]c2=O)cc1 | 25 | 8 | 52* | 0
COc1ccc(C2/C(=C(\O)c3ccccc3)C(=O)C(=O)N2c2cccc(C(F)(F)F)c2)cc1 (centres undefined) | 30* | 4 | -87 | -5
Cc1ccc(OCCCn2c(CNC(=O)c3ccco3)nc3ccccc32)cc1 | -2 | -1 | 41* | 5
COc1ccc(N2CCN(CCCNC(=O)c3ccc4c(=O)n(CCc5ccccc5)c(=O)[nH]c4c3)CC2)cc1 | 10 | 0 | 16 | 0
Cc1cccc(CSCCNC(=O)CN2C(=O)c3cccc4cccc2c34)c1 | -1 | -4 | 0 | -4
O=C1c2oc3ccccc3c(=O)c2C(c2ccco2)N1c1nc2ccc(F)cc2s1 (centres undefined) | -7 | -1 | -20 | -3
CCc1ccccc1NC(=O)Cn1c(C)nc2c(c1=O)CCN(Cc1ccccc1)C2 | -1 | -7 | 52* | -6
Cc1ccc(Cn2cc(S(=O)(=O)N3CCCCC3)ccc2=O)cc1 | 3 | -9 | 14 | 0
Cc1ccc(S(=O)(=O)N2CCN(S(=O)(=O)N3CCCCCC3)CC2)cc1 | 18 | 6 | 31* | 2
O=C(NCCC1=CCCCC1)C1CCN(c2cnc3nccnc3c2)CC1 | -10 | -18 | -54 | -15
O=C(NCc1ccc(F)cc1)c1ccc2ncnc(N3CCOCC3)c2c1 | -3 | -4 | 0 | -6
O=C(Cc1nnc(-c2ccc3ncccc3c2)o1)Nc1ccccc1 | -6 | -4 | -3 | 0
COc1ccc([C@H]2Oc3cc(OC)cc(O)c3C(=O)[C@@H]2[C@@H]2C(=O)c3c(O)cc(O)cc3O[C@H]2c2ccc(OC)cc2)cc1 | 68* | 26 | 19 | 10
COc1cccc(CNC(=O)c2sc(-c3ccc(OC)c(OC)c3)nc2C)c1 | -2 | 6 | 12 | 6
Cc1cccc(Nc2nc(NCCN3CCOCC3)nc3c2cnn3C)c1 | 0 | -3 | -3 | 0
c1ccc(-c2nc(N3CCc4ccccc4C3)c3ccccc3n2)cc1 | -3 | 7 | 1 | 1
Cc1ccc(C(=O)CN2C(=O)COc3cc(C(=O)N(C)C[C@H](O)c4cccc(O)c4)ccc32)cc1 | 2 | 6 | 5 | 0
CCN(CC)c1ccc(C(=O)CN2CCC(S(=O)(=O)c3ccc(-c4ccco4)cc3)CC2)cc1 | -6 | 0 | -5 | 1
CCCCN(CC)c1ncnc2c1sc1nc(-c3ccccc3)c3c(c12)CC(C)(C)OC3 | 1 | -1 | 1 | -2
C=C1CCC2[C@](C)(CCC[C@]2(C)C(=O)OC)[C@H]1CCc1ccoc1CNC(CCSC)C(=O)O (some centres undefined) | -8 | 2 | 43* | -7
O=C(/C=C/c1cccc([N+](=O)[O-])c1)Nc1nc2n(n1)C(c1ccccc1)CC(=O)N2 (centres undefined) | 25 | 10 | -50 | 5
O=C(c1cc2cn(C3CC3)cc2s1)N1CCCN(c2ncccn2)CC1 | -4 | -14 | 83* | -6
